Target: RUNX1 (UniProt Q01196)
Assay: RUNX1 binding intensity (PBM fluorescence) in presence of ETS1, normalised to RUNX1-only experiment (arbitrary fluorescence units); higher = stronger binding
Conditions: RUNX1 concentration 2 nM; ETS1 concentration 25 nM
Experimental: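 Cooperative gcPBM on 36-bp genomic probes with neighbouring ETS1 and RUNX1 sites. Recombinant human RUNX1 (2 nM) was incubated alone or with ETS1 (25 nM) and detected with anti-RUNX1 antibody plus Alexa488 secondary. Values are medians over 4 replicate spots; the RUNX1+ETS1 data were normalised to the RUNX1-only data. The probes sit in constant array flanks that are not printed.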
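Further: Full-length recombinant human ETS1 or RUNX1 bound to double-stranded 36-bp genomic probes on microarrays, detected by protein-specific primary antibody and Alexa488 secondary, spot fluorescence as median of four replicate spots.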

RUNX1, sequence (Q01196 whole entry): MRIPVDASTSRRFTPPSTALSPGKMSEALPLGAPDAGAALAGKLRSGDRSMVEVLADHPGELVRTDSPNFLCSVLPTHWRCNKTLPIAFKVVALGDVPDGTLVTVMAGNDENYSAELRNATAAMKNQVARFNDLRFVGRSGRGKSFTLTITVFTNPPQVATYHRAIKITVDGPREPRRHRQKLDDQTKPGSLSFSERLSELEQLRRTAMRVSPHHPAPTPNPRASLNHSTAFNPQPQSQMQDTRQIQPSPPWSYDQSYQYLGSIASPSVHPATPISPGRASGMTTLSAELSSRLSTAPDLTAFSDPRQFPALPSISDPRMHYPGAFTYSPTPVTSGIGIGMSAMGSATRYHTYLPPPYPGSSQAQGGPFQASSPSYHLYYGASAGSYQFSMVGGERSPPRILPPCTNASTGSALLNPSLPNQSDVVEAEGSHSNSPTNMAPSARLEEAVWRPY

How did the RUNX1 binding intensity turn out when GTTGGGGTGCGTGTAGGATGTGGTCTGGGATGATTA was run?
Its RUNX1 binding intensity is 867.

For AACTTAGCTTCCGGGAAGAAGGCGAGCGGTGGGAGG, which RUNX1 binding intensity is on record?
Its RUNX1 binding intensity is 1400.

With AGGAGAAGGAAGAGGATGTTGAGGTTGGGGGAAACC as the sequence, how does the RUNX1 binding intensity read?
Its RUNX1 binding intensity is 882.

How did the RUNX1 binding intensity turn out when TACACTCCCACATCCGCTGCGGCGCAACTCACAACA was run?
The RUNX1 binding intensity was 6980.

How did the RUNX1 binding intensity turn out when GCACCCTTCCTGCTTCCCACAGTGTGGTATAAGAGG was run?
Its RUNX1 binding intensity is 1560.

Which RUNX1 binding intensity does the source give for GACACCCCACACCGGAAACCTCAGACAGTCCTCAGC here?
The RUNX1 binding intensity was 2900.

With GACCTGCCTTCCGGCCTCCGTCACATGACCGCACAG as the sequence, how does the RUNX1 binding intensity read?
Its RUNX1 binding intensity is 2000.

Which RUNX1 binding intensity does the source give for GAAGTCACATCCTGTCTGTTGCGGCAGGGCACAGAG here?
The RUNX1 binding intensity was 1750.

AGGTTGAAAGCACTTCCGCTGCGGCCCCCGTAGGAA was tested. Which RUNX1 binding intensity did it give?
Its RUNX1 binding intensity is 1520.

With GCCCCCATGCTTCCTGTTGTGGGAGATGAAGTGTGG as the sequence, how does the RUNX1 binding intensity read?
Its RUNX1 binding intensity is 1650.

Which RUNX1 binding intensity does the source give for CCGGTCCTGACCGGAAGCGGTAACCGTCACTCCTTC here?
The RUNX1 binding intensity was 7940.

GACAGTTTTCCGGCCTAGTTTGCGGCTGCTCCTGCC was tested. Which RUNX1 binding intensity did it give?
The RUNX1 binding intensity was 2440.

Which RUNX1 binding intensity does the source give for TGTCCACCTCTACGGAAGTGCGCCGCAGTCCGCCAG here?
The RUNX1 binding intensity was 908.

GTGTGCGTGAGAAGAGGAAGTGGTTAGGAAGACACA was tested. Which RUNX1 binding intensity did it give?
The RUNX1 binding intensity was 1900.

For AGTCAAACAGGATGTGGCTGGGGAGGCGGTTGTCAC, which RUNX1 binding intensity is on record?
Its RUNX1 binding intensity is 2040.

Which RUNX1 binding intensity does the source give for TGGGGAACGCTGCGGATGCTGCGGTAAACCATGCGA here?
The RUNX1 binding intensity was 1700.

GGCTGGGGCGGTATCCTGTGGTCTTACTCTGGTGAC was tested. Which RUNX1 binding intensity did it give?
Its RUNX1 binding intensity is 2620.

How did the RUNX1 binding intensity turn out when ATCCCACTATAGGAAGCTTCTCTGTGGTTTTGAGCC was run?
The RUNX1 binding intensity was 1910.

ATTAGAGGTAGAGGAAATACCACATGCAAAGGTTTG was tested. Which RUNX1 binding intensity did it give?
Its RUNX1 binding intensity is 863.

How did the RUNX1 binding intensity turn out when GAAGCGATATTTCCTCCTGGGGTTGACCGCCCCGTG was run?
Its RUNX1 binding intensity is 1090.

For AACCTCCGACTTCCGGCCGCGCAGCGGTGGGCTGAG, which RUNX1 binding intensity is on record?
Its RUNX1 binding intensity is 1970.

For CGGGGACCACTGTCAGGATGTGGTCACTGGAGTCAC, which RUNX1 binding intensity is on record?
The RUNX1 binding intensity was 1420.

How did the RUNX1 binding intensity turn out when GAGAGGAGGATGTTGTCAGATACCCACAAATGAGAA was run?
Its RUNX1 binding intensity is 889.

For AGATCAACTTCCACATCCGGTGGTAACAGGGCCCTA, which RUNX1 binding intensity is on record?
Its RUNX1 binding intensity is 2970.

With CTGGTTTCATTTCCGGGTGCGGCTTCTGTCATAAAG as the sequence, how does the RUNX1 binding intensity read?
The RUNX1 binding intensity was 2460.

With TGCAAAAAAACAGGAAACACCCAGCCGCAAATTATA as the sequence, how does the RUNX1 binding intensity read?
Its RUNX1 binding intensity is 1230.

With TCGCCCGCCGCTTCCTGTCGCGGCGCCGCAGAGGCC as the sequence, how does the RUNX1 binding intensity read?
Its RUNX1 binding intensity is 3000.

For CTTAGCACTTCAGCCGGAAACCACAGCATACATTTC, which RUNX1 binding intensity is on record?
The RUNX1 binding intensity was 2310.

With AACTGTCTCTACCCAGGAAGTGGTTTTATTTAAAAG as the sequence, how does the RUNX1 binding intensity read?
The RUNX1 binding intensity was 2190.

With GCAGAAGAGGAAATGGTTTGCCTGTGCGGTGGGGGA as the sequence, how does the RUNX1 binding intensity read?
The RUNX1 binding intensity was 999.

How did the RUNX1 binding intensity turn out when CTACAAACGGCTTCCTCCTGCCTAACCACAACCTCA was run?
Its RUNX1 binding intensity is 5340.

CAAGAGCCGGAAGTCCCTTGTGCCGCAGTCCTTCCC was tested. Which RUNX1 binding intensity did it give?
The RUNX1 binding intensity was 1510.

TCTTTAAAACCCGGAAGTTCCTGTGGTTCATACGCT was tested. Which RUNX1 binding intensity did it give?
The RUNX1 binding intensity was 1940.

For AGCAACAACAAAGGAAGTGGCGGCCGCAGGGGGAGG, which RUNX1 binding intensity is on record?
Its RUNX1 binding intensity is 909.

For GTTCAGCGGACGGCTTCCTGCGGCTTGCTGGGGCCG, which RUNX1 binding intensity is on record?
Its RUNX1 binding intensity is 1000.

With GTTGCAGGAAACGATGGGTTTTGTGGTATGAACTGC as the sequence, how does the RUNX1 binding intensity read?
The RUNX1 binding intensity was 1700.

GCTAGACAGGAAACAGTGAGCTTCTGTGGGCAGGAG was tested. Which RUNX1 binding intensity did it give?
The RUNX1 binding intensity was 1060.

How did the RUNX1 binding intensity turn out when GAGACAGGAAATGTAGACTTGAGTCCTGTGGTAAAC was run?
Its RUNX1 binding intensity is 1260.

AGCAGCTGCCAGAGGAAGTCTGCGGTCGGAACAGGC was tested. Which RUNX1 binding intensity did it give?
The RUNX1 binding intensity was 3400.

How did the RUNX1 binding intensity turn out when TGTCTCTGCCGCCGGAAACCGCGCCGTAGATCATGC was run?
The RUNX1 binding intensity was 1420.

Source: the supplement of paper PMC10681739
